PAX8 inh HTS: lowers PAX8-driven luciferase in RMG-I cells; RMG-I TPO-luciferase reporter, SteadyGlo, 24 h; inhibition, % at 12.6 µM; 360,000 tested, 1.2% active;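 active = mean replicate inhibition at least 60% with every replicate also reaching 60%; inconclusive = only one of the two criteria is met; inactive = mean below 60% and not all replicates reaching 60%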;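 also: luciferase light reporting Pax8 driven TPO promoter activity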
Shn3 3UTR inh: reduces Shn3 3'UTR luciferase signal in osteoblasts; Clone20 osteoblast Shn3 3'UTR firefly luciferase, 24 h; inhibition, % at 12.5 µM; AID 588674; 360,000 tested, 0.52% active;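 active = mean inhibition of at least 75% with every replicate also reaching 75%; inconclusive = mean inhibition at least 75% but some replicate below; inactive = mean inhibition below 75%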
TRPM1 prom inh: reduces MITF-dependent TRPM1 promoter luciferase signal; 330,000 tested, 0.83% active; SK-MEL-5 TRPM1 promoter luciferase, 24 h; AID 488899; inhibition, % at 12.5 µM;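 active = mean inhibition across replicates of 60% or more, whatever share of single replicates reaches that level; inconclusive = some that reach 60%, reason not given; inactive = mean inhibition across replicates below 60%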
LMP1 NFkB inh: inhibitors of Epstein-Barr LMP1-induced NF-kappaB reporter. LMP1-induced NF-kappaB luciferase reporter cells, luminescence. inhibition, % at 12.5 µM. 350,000 tested, 0.69% active. AID 504558; in the data active = inhibition above about 41%; inconclusive = no clear call, values can overlap the other calls
EWS-Fli block: inhibitors of EWS/Fli oncoprotein transcriptional activity; 350,000 tested, 0.67% active; AID 651661; A673 NR0B1-luciferase reporter, viability-normalised; inhibition, % at 12.6 µM;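 active = mean inhibition of at least 50% after viability correction, with every replicate also passing that limit; inconclusive = mean reaches 50% but only one of two replicates passes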;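 also: firefly luciferase signal divided by Alamar Blue viability fluorescence both relative to DMSO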
LGR2 inh: blocks bursicon-induced cAMP signaling via Drosophila LGR2 | HEK293 LGR2, CRE-luciferase, bursicon-stimulated, 4 h | inhibition, % at 9.99 µM | 380,000 tested, 0.35% active | AID 720647;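 active = drop in luminescence signal, shown as inhibition above about 50% in the replicate tests, limit read from the data, passing the limit was not always enough; inconclusive = probably only some replicates passing the limit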;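 also: agonist challenge used bursicon conditioned medium at about half maximal strength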
A number is an active result; i = inactive; ? = inconclusive; nt = no result given; ! = a repeat was not active. A selection: hits, their analogues and other compounds. The true share with any hit is near 2.2%.

SMILES	PAX8 inh HTS	Shn3 3UTR inh	TRPM1 prom inh	LMP1 NFkB inh	EWS-Fli block	LGR2 inh
COc1ccccc1C(=O)Nc1c[nH]c(=O)[nH]c1=O	i	i	i	52	i	i
NC(=O)C(C(=O)/C=C/c1ccc(Cl)cc1)=C1SCCS1	89	nt	i	i	i	i
Brc1ccccc1C1Cc2nnccc2CN1 (configuration not stated)	i	nt	nt	nt	i	i
CCCNC(=O)N1C[C@@H](C)[C@H](OC)CN(C)C(=O)c2ccc(NS(C)(=O)=O)cc2OC[C@@H]1C	nt	nt	nt	nt	i	i
CCCCN1C(=N)N([C@@H](C)CN2CCC[C@H]2CN2C(N)=NC[C@@H]2Cc2ccccc2)C[C@H]1Cc1ccccc1	i	i	nt	i	i	i
CCOc1cc(-c2sc(Nc3ccccc3)n[n+]2C)ccc1OC	i	i	i	80.7	i	i
C[C@@H]1CCCCO[C@H](CN(C)Cc2ccc(C(F)(F)F)cc2)[C@@H](C)CN([C@@H](C)CO)C(=O)c2cc(NC(=O)Nc3ccc4c(c3)OCO4)ccc2O1	65	nt	nt	nt	i	i
C[C@@H]1CN([C@H](C)CO)S(=O)(=O)c2ccc(Br)cc2O[C@@H]1CN(C)C(=O)C1CC1	i	nt	nt	nt	i	i
COCC(=O)Nc1ccc2c(c1)C(=O)N(C)C[C@H](OC)[C@H](C)CN[C@@H](C)CO2	i	nt	nt	nt	i	i
COC(=O)Nc1sc2c(c1C(=O)NCc1ccco1)CCC2	nt	i	i	i	i	i
CCOC(=O)N1CCC(NC(=O)C2CCCN(Cc3nc(-c4cccc(Cl)c4)oc3C)C2)CC1 (configuration not stated)	i	i	i	53	i	i
CC(C)Cc1ccc(C(C)C(N)=NCCc2ccccc2)cc1 (configuration not stated)	i	i	71	i	i	i
C[C@H]1CCCCO[C@H](CN(C)S(=O)(=O)c2ccc(Cl)cc2)[C@@H](C)CN([C@@H](C)CO)C(=O)c2cc(NC(=O)Nc3ccc(F)cc3)ccc2O1	i	nt	nt	nt	i	i
O=C(/C=C/c1ccc2ccccc2n1)N1CCN(S(=O)(=O)c2ccccc2F)CC1	i	i	i	i	i	i
O=C(CCl)Nc1c(C(=O)Nc2ccc3c(c2)OCCO3)oc2ccccc12	nt	94.7	i	i	i	i
CSc1nc2nccc(/C=C\c3ccccc3)n2n1	63	i	i	i	nt	nt
C[C@H](CO)N1C[C@H](C)[C@@H](CN(C)S(=O)(=O)c2ccc(F)cc2)Oc2ccc(NC(=O)Nc3ccc(C(F)(F)F)cc3)cc2C1=O	75!	i	i	i	i	i
Cc1nc(Nc2ccccc2)c2oc3ccc(Cl)cc3c2n1	i	i	i	i	i	i
CC(C)c1ccc(OCC(=O)NNC(=O)c2cnccn2)cc1	i	i	i	54.9	i	i
O=C(Nc1cccc(F)c1)N1CCCCN2[C@@H](CO)[C@H](c3ccc(C#Cc4ccccc4)cc3)[C@@H]2C1	94	nt	nt	nt	i	i
COc1ccc2nc(NC(=O)c3ccccc3F)sc2c1	i	i	i	i	i	63
CO[C@H]1CC[C@H]2CCOc3ccc(C#N)cc3C(=O)N(C)CCCC(=O)N(C)C[C@@H]1O2	i	nt	nt	nt	i	i
Clc1ccc2oc3c(Cl)ncnc3c2c1	i	i	77	i	i	i
O=C(C[C@H]1CC[C@@H]2[C@H](COC[C@@H](O)CN2C(=O)Nc2ccc(Cl)c(Cl)c2)O1)NCc1ccc(Cl)cc1	i	nt	nt	nt	i	i
O=C(Nc1ccc2c(c1)OCO2)c1ccc(Cl)cc1Cl	i	i	i	i	nt	i
SMILES	PAX8 inh HTS	Shn3 3UTR inh	TRPM1 prom inh	LMP1 NFkB inh	EWS-Fli block	LGR2 inh
CCOC(=O)N1CCC(n2c(=S)[nH]c3ccccc3c2=O)CC1	nt	i	i	66	nt	i
COc1ccc(C(=O)Nc2ccc(N3CCCC3)cc2)cc1	nt	i	i	i	nt	nt
COc1ccc(C(=O)Oc2c(CN3CCOCC3)cc(Cl)c3cccnc23)cc1	nt	i	i	i	nt	nt
CCCCn1c(CN2CCN(c3cccc(Cl)c3)CC2)nc2c1c(=O)[nH]c(=O)n2C	nt	i	i	i	58	i
O=C(C[C@H]1C[C@H]2c3cc(NC(=O)Cc4ccncc4)ccc3O[C@H]2[C@@H](CO)O1)NCc1ccncc1	i	nt	nt	nt	i	i
Cc1ccc(S(=O)(=O)Nc2ccc3c(c2)CC(=O)N([C@@H](C)CO)C[C@H](C)[C@H](CN(C)C(=O)Nc2ccc(C(F)(F)F)cc2)O3)cc1	i	nt	nt	nt	i	i
O=C(COc1ccccc1C(=O)NCc1ccccn1)Nc1ccc(Br)cc1	i	i	i	i	65	i
O=C(Nc1ccccc1)N1C[C@H]2[C@@H](c3ccccc31)[C@H](CO)N2Cc1ccccc1Cl	i	nt	nt	nt	i	i
COc1ccc2c3c([nH]c2c1)[C@@H](CO)N(C(=O)NC(C)C)CC31CN(Cc2ccccc2)C1	i	nt	nt	nt	i	i
O=c1nc(N/N=C/C=C/c2ccccc2)cn[nH]1	i	i	i	47	i	67
CCOC(=O)c1c(C)sc2c1N(C(=O)CCl)c1cc(Cl)ccc1S2	nt	i	82	i	nt	nt
Nc1c(N(C(=O)Nc2ccc(Cl)c(Cl)c2)C2CCCC2)c(=O)[nH]c(=O)n1Cc1ccccc1	nt	i	77	i	nt	nt
CC(=O)N1CCc2cc(S(=O)(=O)C(C)CC(=O)NCc3ccco3)ccc21 (configuration not stated)	i	i	nt	i	i	56
c1ccc(CCCNCCCn2cnc3c(OCc4ccccc4)ncnc32)cc1	i	i	78	i	i	i
CC(=O)Nc1nc(-c2ccc3c(c2)CCN3C(=O)C2CC2)c(C)s1	i	i	i	82	i	i
Cc1noc(C)c1S(=O)(=O)Nc1ccc2c(c1)C(=O)N([C@@H](C)CO)C[C@@H](C)[C@@H](CN(C)C(=O)Nc1ccccc1)OCCCC[C@@H](C)O2	i	nt	nt	nt	i	i
C[C@@H]1CCCCO[C@H](CN(C)S(=O)(=O)c2cn(C)cn2)[C@H](C)CN([C@H](C)CO)C(=O)c2cc(NS(=O)(=O)c3ccccc3)ccc2O1	i	nt	nt	nt	nt	i
O=C1CC2(CCN(C(=O)c3ccccc3F)CC2)Oc2ccccc21	i	87	i	i	i	i
O=C(Nc1cc(-c2nc3ncccc3o2)ccc1Cl)c1ccc([N+](=O)[O-])o1	i	i	79	i	i	i
CNC[C@H]1Oc2ccc(NC(=O)NC(C)C)cc2CC(=O)N([C@@H](C)CO)C[C@@H]1C	91	nt	nt	nt	i	i
C[C@@H]1CN([C@H](C)CO)C(=O)c2cc(NC(=O)Nc3ccc(C(F)(F)F)cc3)ccc2O[C@@H]1CN(C)S(=O)(=O)c1ccc(F)cc1	i	nt	nt	nt	i	i
N=c1n(CC(=O)c2ccc([N+](=O)[O-])cc2)c2ccccc2n1Cc1ccc(Cl)cc1	nt	i	92	i	nt	i
CC(C)NC(=O)Nc1ccc2c(c1)C(=O)N([C@@H](C)CO)C[C@@H](C)[C@@H](CN(C)C(=O)c1ccncc1)OCCCC[C@H](C)O2	i	nt	nt	nt	nt	i
CN(C(=O)COC(=O)/C=C/c1ccc2ccccc2n1)c1c(N)n(Cc2ccccc2)c(=O)[nH]c1=O	86	i	i	i	i	i
C#CCN(C)Cc1ccccc1	i	86	i	i	i	i
CCS(=O)(=O)N1CCCCN2[C@@H](CO)[C@@H](c3ccc(-c4ccccc4F)cc3)[C@@H]2C1	i	nt	nt	nt	i	i
CCOC(=O)C1=CN(Cc2cccc(-c3cccnc3)c2)S(=O)(=O)N(C)C1C (configuration not stated)	101	i	i	i	i	i
CCCc1cn([C@@H]2C[C@@H]3O[C@H](CO)CC[C@@H]3O[C@@H]2CCc2ccc(-c3cccc(OC)c3)cc2)nn1	i	nt	nt	nt	nt	nt
C[C@@H]1CN([C@@H](C)CO)S(=O)(=O)c2ccc(-c3cncnc3)cc2O[C@@H]1CN(C)C(=O)c1ccc2c(c1)OCO2	nt	nt	nt	nt	i	i
O=S(=O)(c1ccc2oc3ccccc3c2c1)N1CCCC1	nt	i	i	i	nt	nt

From PubChem
